# Source: PubChem BioAssay (NCI)
# This is part of a sample that, as a whole, favours compounds with a hit. Of some 83,000 tested, about 20% had one in any assay.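 Results are percent growth after 48 hours of single-concentration exposure. 100 means growth as in untreated cells, lower positive values show inhibition; negative values down to -100 show cell death.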 Active and inactive are the calls of the source. The calls were made as follows: active = growth percent below 10; inactive = the rest.
# System: NCI-H226 lung
# Experiment: NCI-60 one-dose screen, 48 h (100 = growth as untreated, 0 = no growth, -100 = all killed)
# Settings: 10 µM unless noted
row,Structure (SMILES),growth
1,COc1cccc(/C=C/C(=O)c2c(C)nc3ccccc3c2/C=C/c2ccc(C)cc2)c1OC,62.8% (inactive)
2,COC1=C(OC)C(=O)C(OC)=C(OC)C1=O,93.6% (inactive)
3,Cn1c(-c2c(N)n(Cc3ccc(C(F)(F)F)cc3)c3nc(C#N)c(C#N)nc23)nc2ccccc21,-1.51% (active)
4,COc1ccc(/C=N/C2=C(C#N)C(c3ccc(OC)cc3)c3ccc4ccccc4c3O2)cc1 (configuration not stated),74.5% (inactive)
5,O=[N+]([O-])c1ccc(C2CC(c3ccccc3)=Nc3ccccc3S2)cc1 (configuration not stated),118% (inactive)
6,COc1cccc(-c2nc3sccn3c2-c2ccnc(NCCNS(=O)(=O)c3cccc(F)c3)c2)c1,22.9% (inactive)
7,Cc1ccc(NS(=O)(=O)c2ccc3c(c2)C2OCCC2C(c2ccc(C(=O)C(C)C)cc2)N3)cc1C (configuration not stated),45.3% (inactive)
8,C=C(C)[C@@H]1CC=C2c3sc(-c4ccc(C)cc4)nc3C[C@@H](C)[C@]2(C)C1,101% (inactive)
9,COc1ccc(C2=Nc3c(N)ncnc3NC(c3ccc4c(c3)OCO4)C2)cc1 (configuration not stated),85.5% (inactive)
10,Cc1cccc(Cc2cnc(NC(=O)c3ccc4nnsc4c3)s2)c1,102% (inactive)
11,CC(=O)n1c(-c2ccc(Cl)cc2)nc2c(c1=O)C(c1ccc(Cl)cc1)c1sc3c(Cl)cccc3c1O2 (configuration not stated),9.2% (active)
12,C[C@H](NC(=O)[C@@H]1CSSC[C@@H](NC(=O)c2nc3ccccc3cc2O)C(=O)NCC(=O)N1C)c1ccccc1,60.5% (inactive)
13,COc1cc(/C=N/n2c(CN3CCOCC3)nc3ccccc3c2=O)cc(OC)c1OC,115% (inactive)
14,COc1ccc2c(c1)O/C(=C\c1cccc(OCC(=O)Nc3nc(C)c(C)s3)c1)C2=O,92.2% (inactive)
15,O=c1c2c3c(sc2n2c(-c4cc(-c5ccccc5)nn4-c4ccccc4)nnc2n1Cc1ccccc1)CCCC3,99% (inactive)
16,Cc1ccc(Cl)cc1NC(=O)c1cc2ccccc2cc1O,-35.6% (active)
17,COc1ccc2[nH]c(O)c(/C=c3/cc4c(c(-c5ccc(F)c(OC)c5)n3)=Nc3ccccc3-4)c2c1,90.7% (inactive)
18,Clc1cccc(Cl)c1C(Nc1nc2ccccc2s1)Nc1nc2ccccc2s1,89.9% (inactive)
19,COC(=O)[C@H](CSC)N(C)C(=O)[C@@H]1CSSC[C@@H](NC(=O)c2nc3ccccc3cc2O)C(=O)NCC(=O)N1C,87.5% (inactive)
20,N[C@@H](CCCCNCC(=O)O)C(=O)O,98.4% (inactive)
21,CC/C=C1/C(=O)C=C[C@@H]1C/C=C\CCCC(=O)O,93.3% (inactive)
22,CC(C)=C[C@@H]1c2c(c3ccccc3n(C)c2=O)O[C@H]2c3c(c4ccccc4n(C)c3=O)OC(C)(C)[C@@H]12,101% (inactive)
23,N=C1CCC(=N)c2c1c(O)c1ccccc1c2O,87.3% (inactive)
24,C(=N\Nc1ncc(-c2cc3cc4c(cc3o2)OCO4)s1)/c1ccco1,58.4% (inactive)
25,Cc1ccc2[nH]c(=O)c3c(c2c1)OC(N)=C(C#N)C31c2cc(Br)ccc2-c2ccc(Br)cc21,58.7% (inactive)

# System: NCI-H322M lung
# Experiment: as above
# Settings: 10 µM unless noted
row,Structure (SMILES),growth
1,COC(=O)[C@]12CC[C@@H](C)[C@H](C)[C@@H]1C1=CC[C@@H]3[C@@]4(C)C(C=O)=C[C@@](C)(COC(=O)c5ccco5)C4=CC[C@@]3(C)[C@]1(C)CC2,39.6% (inactive)
2,Nc1n[nH]c2cc(F)c([C@@H]3Nc4c(F)cc5[nH]ncc5c4[C@H]4C5CCC(C5)[C@@H]34)cc12 (some centres not stated),57% (inactive)
3,CC1(c2ccccc2)NC(=O)N(NC(=O)CSc2nc(-c3cccs3)nc3ccccc23)C1=O (configuration not stated),98% (inactive)
4,CC(C)C(=O)Nc1n[nH]c2cc(-c3cccc(NS(=O)(=O)C4CC4)c3)ccc12,96.2% (inactive)
5,COc1c(CCC[P+](c2ccccc2)(c2ccccc2)c2ccccc2)cc2c(c1OC)OCO2,45.4% (inactive)
6,CN(C)CC1=NC2SC=C(c3ccccc3)C2C(=O)N1CC#N (configuration not stated),89.2% (inactive)
7,Cc1cc(C)c2c(-c3nnc(N)s3)cc(=O)oc2c1,99% (inactive)
8,C[C@]12CC[C@@H]3c4cc(OC(F)F)c(O)cc4CC[C@H]3[C@@H]1CC[C@@H]2OS(N)(=O)=O,45.4% (inactive)
9,NC(=S)Nc1cccc(O)c1,88.9% (inactive)
10,O=C(Nc1ccc(-n2cc(-c3ccncc3)c(-c3ccc(Cl)c(O)c3)n2)cc1)N1CCOCC1,106% (inactive)
11,COc1ccc(-c2cc(-c3cc(OC)c(OC)c(OC)c3)c(C#N)c(N3CCOCC3)n2)cc1O,65.5% (inactive)
12,COC(=O)CCC1=C(C)C2=NC1=CC1=NC(=CC3=NC(=Cc4[nH]c(/c(=C(/C)O)c4C)=C2)C(C(C)=O)=C3C)C(C)=C1CCC(=O)OC,102% (inactive)
13,COc1cccc(/C=C/C(=O)c2c(C)nc3ccccc3c2/C=C/c2ccc(C)cc2)c1OC,82.1% (inactive)
14,COC1=C(OC)C(=O)C(OC)=C(OC)C1=O,95.7% (inactive)
15,Cn1c(-c2c(N)n(Cc3ccc(C(F)(F)F)cc3)c3nc(C#N)c(C#N)nc23)nc2ccccc21,-4.98% (active)
16,COc1ccc(/C=N/C2=C(C#N)C(c3ccc(OC)cc3)c3ccc4ccccc4c3O2)cc1 (configuration not stated),97.6% (inactive)
17,O=[N+]([O-])c1ccc(C2CC(c3ccccc3)=Nc3ccccc3S2)cc1 (configuration not stated),107% (inactive)
18,COc1cccc(-c2nc3sccn3c2-c2ccnc(NCCNS(=O)(=O)c3cccc(F)c3)c2)c1,73.2% (inactive)
19,Cc1ccc(NS(=O)(=O)c2ccc3c(c2)C2OCCC2C(c2ccc(C(=O)C(C)C)cc2)N3)cc1C (configuration not stated),82.2% (inactive)

row,Structure (SMILES),growth
1,C=C(C)[C@@H]1CC=C2c3sc(-c4ccc(C)cc4)nc3C[C@@H](C)[C@]2(C)C1,101% (inactive)
2,COc1ccc(C2=Nc3c(N)ncnc3NC(c3ccc4c(c3)OCO4)C2)cc1 (configuration not stated),99.4% (inactive)
3,Cc1cccc(Cc2cnc(NC(=O)c3ccc4nnsc4c3)s2)c1,97.4% (inactive)
4,CC(=O)n1c(-c2ccc(Cl)cc2)nc2c(c1=O)C(c1ccc(Cl)cc1)c1sc3c(Cl)cccc3c1O2 (configuration not stated),16.7% (inactive)
5,C[C@H](NC(=O)[C@@H]1CSSC[C@@H](NC(=O)c2nc3ccccc3cc2O)C(=O)NCC(=O)N1C)c1ccccc1,76.7% (inactive)
6,COc1cc(/C=N/n2c(CN3CCOCC3)nc3ccccc3c2=O)cc(OC)c1OC,90% (inactive)
7,COc1ccc2c(c1)O/C(=C\c1cccc(OCC(=O)Nc3nc(C)c(C)s3)c1)C2=O,103% (inactive)
8,O=c1c2c3c(sc2n2c(-c4cc(-c5ccccc5)nn4-c4ccccc4)nnc2n1Cc1ccccc1)CCCC3,112% (inactive)
9,Cc1ccc(Cl)cc1NC(=O)c1cc2ccccc2cc1O,-3.32% (active)
10,COc1ccc2[nH]c(O)c(/C=c3/cc4c(c(-c5ccc(F)c(OC)c5)n3)=Nc3ccccc3-4)c2c1,89.1% (inactive)
11,Clc1cccc(Cl)c1C(Nc1nc2ccccc2s1)Nc1nc2ccccc2s1,106% (inactive)
12,COC(=O)[C@H](CSC)N(C)C(=O)[C@@H]1CSSC[C@@H](NC(=O)c2nc3ccccc3cc2O)C(=O)NCC(=O)N1C,100% (inactive)
13,N[C@@H](CCCCNCC(=O)O)C(=O)O,110% (inactive)
14,CC/C=C1/C(=O)C=C[C@@H]1C/C=C\CCCC(=O)O,113% (inactive)
15,CC(C)=C[C@@H]1c2c(c3ccccc3n(C)c2=O)O[C@H]2c3c(c4ccccc4n(C)c3=O)OC(C)(C)[C@@H]12,112% (inactive)
16,N=C1CCC(=N)c2c1c(O)c1ccccc1c2O,93.1% (inactive)
17,C(=N\Nc1ncc(-c2cc3cc4c(cc3o2)OCO4)s1)/c1ccco1,77.3% (inactive)
18,Cc1ccc2[nH]c(=O)c3c(c2c1)OC(N)=C(C#N)C31c2cc(Br)ccc2-c2ccc(Br)cc21,75.3% (inactive)
